# Sampled rows, rich in hits. Any-hit rate of the full collection: about 5.7%.
# AHR activator: activators of human aryl hydrocarbon receptor. AID 2796. AHR-responsive luciferase reporter cells, luminescence. P35869. activation, % at 5 µM. 320,000 compounds, 2.5% hits; in the data active = activation above about 47%;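 note: 0% = vehicle wells and 100% = reference agonist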
# DAX1 inh-1: NR0B1 (DAX1) inhibition; P51843; HEK293 Gal4-DAX1 luciferase reporter, luminescence; inhibition, % at 6.75 µM; 340,000 compounds, 0.99% hits;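 active = inhibition above the mean over all tested compounds plus 3 SD, cut at about 4.2% in these data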;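 note: 0% = DAX1-transfected cells with DMSO and 100% = empty-vector control cells with DMSO; inhibition shows as a rise in luminescence from relieved DAX1 repression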
# Target sequence (P51843 207-470 limits assumed): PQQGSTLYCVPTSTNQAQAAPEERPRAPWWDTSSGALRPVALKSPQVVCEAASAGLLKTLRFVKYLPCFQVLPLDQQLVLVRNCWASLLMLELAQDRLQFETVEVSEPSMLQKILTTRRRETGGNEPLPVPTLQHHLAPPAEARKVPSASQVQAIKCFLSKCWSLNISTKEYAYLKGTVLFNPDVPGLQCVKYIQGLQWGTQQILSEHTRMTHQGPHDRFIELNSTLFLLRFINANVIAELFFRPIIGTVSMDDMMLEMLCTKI
# hgDAF-12 ag: hgDAF-12 agonism, primary luciferase screen; HEK293 GAL4-hgDAF12 UAS-luciferase reporter, agonist luminescence; normalized to butyrate control; activation, % at 6.8 µM; 370,000 compounds, 1.8% hits; AID 687014;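 active = activation above a cutoff set at the mean of all screened compounds plus 3 SD, cut at about 10% in these data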;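 note: 0% = DMSO wells and 100% = sodium butyrate wells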
# ssDAF12 agonist: activates DAF-12 receptor from parasite S. stercoralis; HEK293 ssDAF-12/GRIP1 lit1-tk-luc reporter, luminescence; % of 3 µM dafachronic acid response; activation, % at 6.8 µM; 370,000 compounds, 1% hits; AID 652126;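 active = activation above the mean over all tested compounds plus 3 SD, cut at about 0.9% in these data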;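 note: 0% = DMSO-only wells and 100% = 3 µM delta7-dafachronic acid wells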
# hcDAF12 agonist: activates DAF-12 receptor from parasite H. contortus. HEK293 hcDAF-12 lit1-tk-luc reporter, luminescence; 0% DMSO, 100% Δ7-dafachronic acid. activation, % at 6.8 µM. 370,000 compounds, 1.4% hits. AID 652067;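 active = activation above the mean of all tested compounds plus 3 SD, cut at about 5.5% in these data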;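 note: 100% = response to 3 µM Δ7-dafachronic acid high control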
# DAX1 inh-2: blocks DAX1 repression of SF-1 activated StAR promoter | HEK293T StAR-luciferase reporter, SF-1/DAX-1 repression relief | inhibition, % at 6.8 µM | 370,000 compounds, 1.1% hits;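 active = inhibition above the mean over all tested compounds plus 3 SD, cut at about 3.6% in these data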;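 note: 0% = DAX-1 cells with DMSO and 100% = cells lacking DAX-1 with DMSO; higher inhibition means more luminescence from relief of DAX-1 repression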
# * marks the source's active call; other numbers are inactive results; . = no result given.
SMILES,AHR activator,DAX1 inh-1,hgDAF-12 ag,ssDAF12 agonist,hcDAF12 agonist,DAX1 inh-2
COc1ccc(C(=O)Nc2cc(Cl)ccc2OC(=O)c2ccc(OC)cc2)cc1,22,1,.,.,.,.
Cc1ccc(OCC(=O)N/N=C/c2c[nH]c3ccccc23)c([N+](=O)[O-])c1,42,2,2,-1,6.2*,-1
O=C(Nc1ccc(O)c(-c2nc3ccccc3s2)c1)c1cccs1,74*,0,0,-1,-1,0
C#CCN1CC(COc2ccccc2)Oc2cccc(Oc3ccc(SC)c(C)c3)c2S1(=O)=O (configuration not stated),.,.,1,0,1,3
COc1ccc2ccc(OCC(=O)Nc3cc(C)on3)cc2c1,0,0,3,-1,0,0
CCc1ccccc1OCC(=O)OCC(=O)Nc1cc(C)on1,4,0,3,-1,-1,3.8*
COc1cccc(CNC(=O)C2CCN(S(=O)(=O)c3ccc(F)cc3)CC2)c1,.,1,-2,-1,-1,0
COc1cc(/C=N\Nc2nc3ccccc3[nH]2)cc(OC)c1OC,50*,-2,-10,-2,-6,-3
COc1ccc(NC(=O)Nc2cccnc2)cc1,27,0,10,-2,0,0
COc1cc(C(O)c2nc(/C=C/c3ccc(C(F)(F)F)cc3)cs2)ccc1F (configuration not stated),.,.,2,-1,0,-1
COc1ccc(-c2csc(NC3OC(=O)c4c3ccc(OC)c4OC)n2)cc1OC (configuration not stated),-6,2,0,-1,0,0
COc1cccc(NC(=O)c2oc3ccccc3c2NC(C)=O)c1,29,2,.,.,.,.
Cc1c(C(C)(C(=O)O)c2c(C)n(C)c3ccccc23)c2ccccc2n1C,22,.,3,0,5.7*,0
COc1ccc(C)cc1S(=O)(=O)N1CCCC(N2CCOCC2)C1 (configuration not stated),.,-1,-1,0,1,0
CC(Nc1nc(-c2ccc(F)cc2)cs1)c1nc2cc(Cl)c(Cl)cc2n1CCCO (configuration not stated),72*,2,-1,-1,0,0
C=C(C)CNC(=S)N=Nc1c(O)[nH]c2ccc([N+](=O)[O-])cc12,26,-2,2,-1,0,0
O=C(CSc1nnc(CNC(=O)c2ccco2)o1)Nc1ccc(F)cc1,9,0,-2,-1,0,0
COc1ccc(-c2cc(=O)c3cccc(CC(=O)O)c3o2)cc1,.,.,0,-1,1,0
O=C(O)c1cc(S(=O)(=O)NC(Cc2c[nH]c3ccccc23)C(=O)O)ccc1Cl (configuration not stated),15,1,2,0.9*,5.9*,0
CCCn1c(NC(=O)c2ccccc2)nc2ccccc21,46,0,3,0,4,-1
Cc1ccc(CN2CC(N3CCN(CC4CC4)CC3)CS2(=O)=O)cc1 (configuration not stated),.,.,1,-1,1,1
Cn1c(-c2ccc(C=O)s2)nc2ccccc21,2,0,12*,0,3,0
Cn1c(C(C#N)/C(=N\S(=O)(=O)c2cccs2)c2ccccc2)nc2ccccc21 (configuration not stated),79*,0,0,-1,3,1
O=C(CN1CCN(C(=O)c2ccco2)CC1)Nc1ccc(F)cc1F,0,-1,4,-1,-1,0
Cc1ccnc(NC(=O)c2ccccc2NC(=O)c2ccccc2)c1,7,2,1,-1,-1,0
SMILES,AHR activator,DAX1 inh-1,hgDAF-12 ag,ssDAF12 agonist,hcDAF12 agonist,DAX1 inh-2
O=C(CCCN1C(=O)C(c2ccccc2)Oc2cccnc21)Nc1cccc(F)c1 (configuration not stated),-1,0,-4,-1,-3,-1
Cc1cc(N2CCN(C(=O)c3[nH]c(C(F)(F)F)nc3-c3ccccc3)CC2)c2ccccc2n1,.,.,1,-1,0,-4
CC(C)c1ccc(/C=C/C(=O)O)cc1,1,4.3*,2,0,1,1
CC(OC(=O)c1ccc(Br)o1)C(=O)Nc1ccc2c(c1)OCCO2 (configuration not stated),-1,0,2,-1,-1,-2
COc1ccc(-c2nc(SCC(=O)Nc3nccs3)c(-c3ccc(Cl)cc3)[nH]2)cc1,72*,0,2,-1,-1,0
COc1cccc(CNC(=O)c2ccc3c(c2)N(C)CCS3)c1OC,56*,1,2,-1,0,1
CCN1CCN(c2nc(-c3cccnc3)nc3ccccc23)CC1,29,0,5,-1,5.7*,1
CC1=NN(c2ccccc2)C(=O)/C1=C/c1c(O)n(-c2ccc(F)c(Cl)c2)[nH]c1=O,49*,.,.,.,.,.
CC(C)c1nc2ccccc2n1CC(O)COC1CCCCC1 (configuration not stated),1,6.6*,-3,-1,-1,0
CN1CCc2c(sc3c2C(=O)NC(/C=C\c2ccccc2)N3)C1 (configuration not stated),10,.,-1,-2,1,0
CC1CCN(C(=O)CSc2nc3ccccc3s2)CC1,15,4.6*,12*,0,6.5*,2
c1cnc2c(C3NCCc4c3[nH]c3ccccc43)cccc2c1 (configuration not stated),19,5.0*,.,.,.,.
Nc1nc2c(C(=O)N3CCOCC3)nnn2c2ccccc12,15,6.2*,5,0,2,1
COc1ccc(/C=C/C(=O)OCC(=O)NC2CCCC2)cc1OC,-1,-2,0,-2,-1,0
O=C(O)C(=Cc1ccc([N+](=O)[O-])cc1)c1ccccc1,.,.,2,-1,-1,1
Cc1cccc(C2N=C(N)Nc3nc4ccccc4n32)c1 (configuration not stated),0,4.8*,0,-1,1,0
NC(=O)c1ccccc1NC(=O)c1ccc2c(c1)OCO2,39,2,11*,0,2,1
CCOC(=O)C1=C(COC(=O)c2cccc(N(C)C)c2)NC(=O)NC1C (configuration not stated),8,0,5,0,1,4.2*
CNC(=O)/C(C#N)=C/c1c(N2CCN(c3ccccc3)CC2)nc2c(C)cccn2c1=O,49*,0,5,-1,3,0

# Screening data: PubChem BioAssay, The Scripps Research Institute Molecular Screening Center
